According to PubChem BioAssay:
The source made the active and inactive calls. The rule behind the calls is not given here.

experiment: Brca1-Bard1 BiLC signal decrease – luminescence, single concentration, counter-screen for Mdm2/MdmX interaction inhibitor project, confirmation (AID 504668); conditions: Brca1/Bard1 bimolecular luciferase complementation counterscreen, at 8 µM, hits give high values

Compound	inhibition
Cc1cc(C)c2nc(N3CCC(C(=O)NCCCN4CC(C)CC(C)C4)CC3)sc2c1 (stereo not given)	32.3% (active)
O=C(/C=C/c1c(F)cccc1Cl)c1ccc(O)cc1	32.3% (active)
COc1ccc(/C=C2\CCC/C(=C\C=N\N(C)C)C2=O)cc1	29.2% (active)
O=C(Nc1nc(-c2ccccn2)cs1)c1cccc(S(=O)(=O)N2CCOCC2)c1	33.4% (active)
CN1CCN(c2cc(N3CCN(C(=O)c4ccco4)CC3)c3c4c(onc24)-c2ccccc2C3=O)CC1	24.3% (active)
Cc1cccc([C@@H]2[C@@H]3C(=O)N(Cc4ccccc4)C(=O)[C@@H]3[C@]3(C)C(=O)N(c4ccc(C(F)(F)F)cc4)C(=O)N23)c1	33.2% (active)
C[n+]1c2n(c3ccccc31)N=C(c1ccc(-c3ccccc3)cc1)CS2	25.5% (active)
Cn1nc(-c2ccccn2)nc2c(=O)n(C)c(=O)nc1-2	33.8% (active)
NC(N)=N/N=C/c1ccc(OCc2ccccc2Cl)cc1	32.5% (active)
NC(=O)c1sc2nc3c(c(-c4ccco4)c2c1N)CCC3	24.9% (active)
Cc1conc1NC(c1cccs1)c1ccc2cccnc2c1O (stereo not given)	31.8% (active)
CC(C)C(=O)NC(c1ccco1)c1ccc2cccnc2c1O (stereo not given)	24% (active)
Cc1csc2nc(O)c(C(=O)NC3CCCCC3)c(=O)n12	35% (active)
CC1(C)Cc2c(sc(NC(=O)c3ccc(C(=O)c4ccccc4)cc3)c2C(N)=O)C(C)(C)N1	34.2% (active)
Cc1nc(NC(=O)/C=C/c2ccccc2)n[nH]1	32.9% (active)
